ChEMBL document CHEMBL3988442, “University of Dundee, Small-Polar-MMV Screening Library” (2021)
For part of these data: Measured potencies and affinities stand elsewhere.

Experiments:
[1] = molecular target: Protein translocase subunit SecA (Escherichia coli (strain K12)) (UniProt P10408); experiment: Assay to Identify E. coli SecA ATPase Inhibitors; format: functional; set-up: scale not given: direction of the effect not stated beside the values; details: 30 µM
[2] = molecular target: T1, Ubiquitin-activating enzyme e1, putative (Leishmania donovani (strain BPK282A1)) (UniProt E9BSI1); experiment: Leishmania donovani Ubiquitin Activating Enzyme (LdE1); format: functional; set-up: scale not given: direction of the effect not stated beside the values; details: 30 µM
T1 sequence (whole entry): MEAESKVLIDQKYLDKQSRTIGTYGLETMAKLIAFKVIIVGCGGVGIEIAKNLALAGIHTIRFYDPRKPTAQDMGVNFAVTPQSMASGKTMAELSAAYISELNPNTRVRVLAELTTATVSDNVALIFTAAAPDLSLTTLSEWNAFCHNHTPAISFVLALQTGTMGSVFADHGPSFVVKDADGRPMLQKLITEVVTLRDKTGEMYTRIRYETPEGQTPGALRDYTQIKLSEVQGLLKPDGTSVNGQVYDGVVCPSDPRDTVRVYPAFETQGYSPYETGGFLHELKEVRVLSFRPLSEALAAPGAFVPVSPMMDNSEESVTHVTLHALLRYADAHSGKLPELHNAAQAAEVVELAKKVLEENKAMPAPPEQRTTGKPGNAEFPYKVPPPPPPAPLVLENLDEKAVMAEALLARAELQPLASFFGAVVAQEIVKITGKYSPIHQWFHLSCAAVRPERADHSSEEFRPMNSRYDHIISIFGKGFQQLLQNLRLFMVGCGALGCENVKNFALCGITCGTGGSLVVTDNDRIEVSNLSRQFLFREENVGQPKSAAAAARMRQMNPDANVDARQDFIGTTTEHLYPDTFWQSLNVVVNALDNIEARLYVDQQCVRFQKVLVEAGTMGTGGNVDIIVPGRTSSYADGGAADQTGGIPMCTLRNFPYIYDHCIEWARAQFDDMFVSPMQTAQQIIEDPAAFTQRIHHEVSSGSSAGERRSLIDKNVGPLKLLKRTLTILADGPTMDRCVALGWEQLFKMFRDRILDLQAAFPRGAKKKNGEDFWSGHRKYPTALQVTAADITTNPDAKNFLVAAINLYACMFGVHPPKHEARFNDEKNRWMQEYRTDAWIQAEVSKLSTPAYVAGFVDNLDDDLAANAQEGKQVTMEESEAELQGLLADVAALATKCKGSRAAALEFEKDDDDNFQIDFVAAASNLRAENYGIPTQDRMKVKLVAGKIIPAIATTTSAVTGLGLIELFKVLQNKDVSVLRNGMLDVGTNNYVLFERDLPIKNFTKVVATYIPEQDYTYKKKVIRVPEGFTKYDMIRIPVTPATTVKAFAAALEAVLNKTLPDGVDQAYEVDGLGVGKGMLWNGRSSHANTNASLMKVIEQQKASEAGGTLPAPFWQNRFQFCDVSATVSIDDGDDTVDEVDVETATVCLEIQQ

[3] = molecular target: AMP-activated protein kinase, AMPK (Homo sapiens) (UniProt P54646+O43741+P54619+Q9UGJ0+Q9Y478+Q13131+Q9UGI9); experiment: AMP-dependent Kinase enzyme assay. An in vitro enzyme assay that detects ADP turnover that is directly proportional to AMPK activity. This uses naive AMPK that is activated during the assay with MK-8722; format: functional; set-up: scale not given: direction of the effect not stated beside the values; details: 30 µM
[4] = molecular target: Sialic acid-binding Ig-like lectin 9 (Homo sapiens) (UniProt Q9Y336); experiment: Hs-Siglec9 ALPHAscreen SOP 20170721; set-up: scale not given: direction of the effect not stated beside the values; details: 10 µM
Trypanosoma cruzi = experiment: Trypanosoma cruzi phosphomannomutase and mannose-1-phosphate guanylyltransferase assay; format: functional; set-up: scale not given: direction of the effect not stated beside the values; details: 10 µM
[5] = molecular target: T2, Arginase-2, mitochondrial (Homo sapiens) (UniProt P78540); experiment: in vitro enzyme assay to detect the production of urea directly proportional to the activity of Arginase II; format: functional; set-up: scale not given: in the data most compounds retested in dose-response had high values
T2 sequence (whole entry): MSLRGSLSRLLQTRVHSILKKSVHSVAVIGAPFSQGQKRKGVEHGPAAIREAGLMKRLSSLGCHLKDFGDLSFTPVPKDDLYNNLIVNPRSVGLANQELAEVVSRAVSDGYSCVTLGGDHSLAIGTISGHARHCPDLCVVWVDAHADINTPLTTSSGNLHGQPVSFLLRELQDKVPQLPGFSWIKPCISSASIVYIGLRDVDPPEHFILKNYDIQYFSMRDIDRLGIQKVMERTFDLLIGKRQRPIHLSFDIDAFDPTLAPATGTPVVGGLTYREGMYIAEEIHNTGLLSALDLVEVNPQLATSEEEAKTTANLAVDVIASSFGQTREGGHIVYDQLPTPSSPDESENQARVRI

[6] = molecular target: T3, Proteasome subunit beta (Trypanosoma cruzi) (UniProt O96673); experiment: Trypanosoma cruzi proteasome chymotrypsin-like activity (TcProtChymo) assay.; format: functional; set-up: scale not given: in the data most compounds retested in dose-response had high values; details: 9.37 µM
T3 sequence (whole entry): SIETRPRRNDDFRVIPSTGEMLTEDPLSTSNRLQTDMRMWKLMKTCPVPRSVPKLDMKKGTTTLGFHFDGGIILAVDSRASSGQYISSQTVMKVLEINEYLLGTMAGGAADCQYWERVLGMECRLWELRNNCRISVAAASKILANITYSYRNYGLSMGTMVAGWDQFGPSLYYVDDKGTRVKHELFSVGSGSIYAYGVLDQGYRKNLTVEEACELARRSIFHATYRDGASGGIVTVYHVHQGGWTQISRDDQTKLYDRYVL

Homo sapiens = species: Homo sapiens; experiment: To identify inhibition of the IFN signalling (Jak-Stat) pathway via expression of an eGFP reporter gene under the control of an IFN-stimulated response element (ISRE) containing MxA promoter.; format: functional; set-up: scale not given: direction of the effect not stated beside the values; details: 30 µM
[7] = molecular target: T4, Tyrosyl-tRNA synthetase, putative (Trypanosoma cruzi (strain CL Brener)) (UniProt Q4DSP6); experiment: Trypanosoma cruzi tyrosyl tRNA synthetase (TcYRS) _High Tyrosine SOP; format: functional; set-up: scale not given: in the data most compounds retested in dose-response had high values; details: 30 µM
T4 sequence (whole entry): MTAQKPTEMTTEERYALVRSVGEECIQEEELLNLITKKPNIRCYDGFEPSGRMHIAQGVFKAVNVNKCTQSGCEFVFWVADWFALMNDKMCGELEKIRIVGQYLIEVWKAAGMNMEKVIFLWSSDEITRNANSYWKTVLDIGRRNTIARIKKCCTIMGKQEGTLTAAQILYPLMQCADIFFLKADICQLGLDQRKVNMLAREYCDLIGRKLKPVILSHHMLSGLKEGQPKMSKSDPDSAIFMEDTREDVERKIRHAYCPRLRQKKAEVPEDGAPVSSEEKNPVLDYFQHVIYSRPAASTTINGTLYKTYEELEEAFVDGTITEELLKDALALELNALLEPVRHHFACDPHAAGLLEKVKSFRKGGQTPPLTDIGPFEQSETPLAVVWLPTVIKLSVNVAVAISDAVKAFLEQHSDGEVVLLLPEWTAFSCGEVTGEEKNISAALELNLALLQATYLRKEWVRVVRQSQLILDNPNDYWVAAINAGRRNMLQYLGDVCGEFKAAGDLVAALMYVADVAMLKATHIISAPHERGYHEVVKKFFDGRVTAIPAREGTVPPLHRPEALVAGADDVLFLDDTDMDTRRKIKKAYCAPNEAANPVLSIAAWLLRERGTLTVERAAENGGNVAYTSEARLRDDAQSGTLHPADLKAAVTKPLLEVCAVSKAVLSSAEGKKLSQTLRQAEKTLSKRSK

[8] = molecular target: T4, Tyrosyl-tRNA synthetase, putative (Trypanosoma cruzi (strain CL Brener)); experiment: Trypanosoma cruzi tyrosyl tRNA synthetase (TcYRS) SOP; format: functional; set-up: scale not given: direction of the effect not stated beside the values; details: 30 µM
[9] = molecular target: Chromo domain-containing protein 1 (Saccharomyces cerevisiae (strain ATCC 204508 / S288c) (Baker's yeast)) (UniProt P32657); experiment: ScCHD-1 Enzyme Inhibition Assay; format: functional; set-up: scale not given: in the data most compounds retested in dose-response had high values; details: 30 µM
[10] = molecular target: T5, Methionyl-tRNA synthetase, putative (Leishmania donovani (strain BPK282A1)) (UniProt E9BF75); experiment: Leishmania donovani Methionine tRNA synthetase (LdMetRS):v7. Dose response assay; format: functional; set-up: conc 80 nM, time 150 minutes
T5 sequence (whole entry): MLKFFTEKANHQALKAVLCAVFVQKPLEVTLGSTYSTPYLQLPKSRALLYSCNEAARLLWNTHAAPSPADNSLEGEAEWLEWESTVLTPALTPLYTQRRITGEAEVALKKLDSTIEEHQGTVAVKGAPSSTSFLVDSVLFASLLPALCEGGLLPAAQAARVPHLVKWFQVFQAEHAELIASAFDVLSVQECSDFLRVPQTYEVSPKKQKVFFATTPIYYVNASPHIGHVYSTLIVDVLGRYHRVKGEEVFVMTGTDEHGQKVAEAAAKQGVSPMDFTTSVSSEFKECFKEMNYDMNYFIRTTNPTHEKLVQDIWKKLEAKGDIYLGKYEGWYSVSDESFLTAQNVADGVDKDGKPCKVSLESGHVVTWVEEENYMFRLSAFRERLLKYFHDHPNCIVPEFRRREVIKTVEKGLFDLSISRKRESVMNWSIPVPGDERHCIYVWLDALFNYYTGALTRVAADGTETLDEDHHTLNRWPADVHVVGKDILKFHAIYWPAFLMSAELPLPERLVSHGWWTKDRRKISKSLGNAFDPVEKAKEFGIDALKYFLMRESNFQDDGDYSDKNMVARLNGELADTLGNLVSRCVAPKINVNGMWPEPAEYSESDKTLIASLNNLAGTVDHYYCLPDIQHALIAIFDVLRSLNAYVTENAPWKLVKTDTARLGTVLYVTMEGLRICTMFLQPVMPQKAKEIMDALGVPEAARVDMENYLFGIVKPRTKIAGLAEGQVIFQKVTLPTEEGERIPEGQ

Chain of Chromo domain-containing protein 1 (Saccharomyces cerevisiae (strain ATCC 204508 / S288c) (Baker's yeast)) (P32657 whole entry, the tested form may be a part): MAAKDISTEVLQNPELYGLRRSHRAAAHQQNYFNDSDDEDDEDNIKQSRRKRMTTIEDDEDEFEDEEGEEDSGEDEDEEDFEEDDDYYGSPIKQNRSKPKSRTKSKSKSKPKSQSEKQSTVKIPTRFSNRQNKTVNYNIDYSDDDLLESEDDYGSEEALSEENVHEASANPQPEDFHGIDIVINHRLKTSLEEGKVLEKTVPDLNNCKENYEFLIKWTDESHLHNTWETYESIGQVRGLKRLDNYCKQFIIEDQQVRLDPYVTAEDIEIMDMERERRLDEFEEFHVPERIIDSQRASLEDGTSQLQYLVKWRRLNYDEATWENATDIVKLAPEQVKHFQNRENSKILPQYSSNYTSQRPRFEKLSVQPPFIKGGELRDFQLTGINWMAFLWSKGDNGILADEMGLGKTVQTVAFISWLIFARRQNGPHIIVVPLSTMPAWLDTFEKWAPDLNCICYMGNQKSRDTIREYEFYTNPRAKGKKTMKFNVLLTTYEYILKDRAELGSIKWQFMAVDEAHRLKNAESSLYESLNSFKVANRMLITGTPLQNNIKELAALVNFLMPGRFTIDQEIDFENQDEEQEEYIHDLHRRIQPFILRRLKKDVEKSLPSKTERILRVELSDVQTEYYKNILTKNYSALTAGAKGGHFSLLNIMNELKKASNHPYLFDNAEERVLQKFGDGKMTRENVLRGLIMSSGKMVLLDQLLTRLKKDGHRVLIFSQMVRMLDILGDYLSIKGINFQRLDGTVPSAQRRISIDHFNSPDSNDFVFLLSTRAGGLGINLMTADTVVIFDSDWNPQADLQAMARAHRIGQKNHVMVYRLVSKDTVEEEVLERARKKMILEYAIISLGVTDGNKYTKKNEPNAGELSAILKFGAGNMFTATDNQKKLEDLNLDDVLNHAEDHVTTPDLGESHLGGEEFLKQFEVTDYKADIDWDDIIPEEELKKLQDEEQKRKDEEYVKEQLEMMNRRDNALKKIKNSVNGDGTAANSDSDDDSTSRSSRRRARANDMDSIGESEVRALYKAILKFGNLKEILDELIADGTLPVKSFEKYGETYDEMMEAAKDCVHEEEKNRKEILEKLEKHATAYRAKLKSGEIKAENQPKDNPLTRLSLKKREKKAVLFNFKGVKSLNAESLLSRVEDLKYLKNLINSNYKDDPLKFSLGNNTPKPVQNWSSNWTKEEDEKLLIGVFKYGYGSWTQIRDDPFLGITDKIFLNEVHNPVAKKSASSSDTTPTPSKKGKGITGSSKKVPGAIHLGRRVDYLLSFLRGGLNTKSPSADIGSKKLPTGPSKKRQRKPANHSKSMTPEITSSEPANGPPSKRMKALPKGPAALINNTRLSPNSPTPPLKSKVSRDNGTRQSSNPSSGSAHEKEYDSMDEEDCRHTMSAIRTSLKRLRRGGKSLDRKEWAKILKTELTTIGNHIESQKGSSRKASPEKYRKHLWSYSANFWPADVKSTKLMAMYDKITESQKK
Chain of Sialic acid-binding Ig-like lectin 9 (Homo sapiens) (Q9Y336 whole entry): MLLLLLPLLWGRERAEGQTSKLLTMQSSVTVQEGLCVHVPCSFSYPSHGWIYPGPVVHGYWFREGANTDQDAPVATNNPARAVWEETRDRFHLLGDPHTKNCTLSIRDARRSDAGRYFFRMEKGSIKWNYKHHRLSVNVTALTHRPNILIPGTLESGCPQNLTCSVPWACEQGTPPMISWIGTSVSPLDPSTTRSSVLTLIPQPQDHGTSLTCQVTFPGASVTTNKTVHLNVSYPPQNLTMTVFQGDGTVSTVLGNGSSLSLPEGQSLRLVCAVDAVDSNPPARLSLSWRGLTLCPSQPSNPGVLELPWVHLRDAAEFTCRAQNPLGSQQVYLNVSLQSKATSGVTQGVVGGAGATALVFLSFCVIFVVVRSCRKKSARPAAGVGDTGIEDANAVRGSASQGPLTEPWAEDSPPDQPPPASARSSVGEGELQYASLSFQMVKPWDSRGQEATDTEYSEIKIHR
Chain of Protein translocase subunit SecA (Escherichia coli (strain K12)) (P10408 whole entry): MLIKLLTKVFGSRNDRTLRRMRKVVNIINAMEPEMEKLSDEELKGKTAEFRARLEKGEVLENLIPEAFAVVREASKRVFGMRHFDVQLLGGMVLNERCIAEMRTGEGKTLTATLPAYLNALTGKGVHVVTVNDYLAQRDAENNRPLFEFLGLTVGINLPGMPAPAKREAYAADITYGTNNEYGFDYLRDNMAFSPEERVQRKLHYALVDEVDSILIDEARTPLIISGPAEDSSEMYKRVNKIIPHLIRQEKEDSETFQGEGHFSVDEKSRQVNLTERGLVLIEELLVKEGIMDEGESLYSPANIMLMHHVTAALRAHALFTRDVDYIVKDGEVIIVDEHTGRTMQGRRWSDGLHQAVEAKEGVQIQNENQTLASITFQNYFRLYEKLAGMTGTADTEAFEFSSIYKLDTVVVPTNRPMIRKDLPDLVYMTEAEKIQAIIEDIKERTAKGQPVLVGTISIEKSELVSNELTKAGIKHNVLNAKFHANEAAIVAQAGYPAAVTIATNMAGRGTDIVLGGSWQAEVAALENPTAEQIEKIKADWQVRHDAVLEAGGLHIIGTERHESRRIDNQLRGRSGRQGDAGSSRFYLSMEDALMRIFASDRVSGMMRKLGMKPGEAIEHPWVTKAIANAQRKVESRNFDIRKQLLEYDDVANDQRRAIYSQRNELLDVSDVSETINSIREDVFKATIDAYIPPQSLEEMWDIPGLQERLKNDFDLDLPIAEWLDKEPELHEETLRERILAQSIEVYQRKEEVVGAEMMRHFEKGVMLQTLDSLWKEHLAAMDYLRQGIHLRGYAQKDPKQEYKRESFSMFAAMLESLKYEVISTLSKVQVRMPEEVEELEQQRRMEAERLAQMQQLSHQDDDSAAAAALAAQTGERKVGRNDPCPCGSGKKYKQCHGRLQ

Row | SMILES | Percent Effect [1] [%] | Percent Effect [2] [%] | Percent Effect [3] [%] | Percent Effect [4] [%] | Percent Effect (Trypanosoma cruzi) [%] | Percent Effect ([5]; 30 µM) [%] | Percent Effect ([5]; 33.3 µM) [%] | Percent Effect [6] [%] | Percent Effect (Homo sapiens) [%] | Percent Effect [7] [%] | Percent Effect [8] [%] | Percent Effect [9] [%] | PXC50 ([10]; MAX_EFFECT 9.660574413) | PXC50 ([10]; MAX_EFFECT 12.53263708)
1 | O=C(NC1CCC1)[C@@H]1CCO[C@@H]2CCN(CCc3ccccc3)C[C@H]21 | -2.5 | 16.2 | -6.69 | -3.15 | 4.3 | 8.11 | 14.6 | 22.7 | 12 | 8.91 | 18.3 | -3.4 | – | –
2 | CN(Cc1ccccn1)C(=O)[C@]12COC[C@H]1CN(Cc1cnn(C)c1)C2 | -1.75 | 2.67 | 0.223 | 6.55 | 1.16 | 5.95 | -52.5 | 3.93 | -7.69 | 2.08 | 7.5 | -8.12 | – | –
3 | Cc1nc(NCc2nncn2C2CC2)c2c(CC(C)C)csc2n1 | – | – | -3.8 | – | – | – | – | – | – | – | – | – | < 4 | < 4
4 | Cc1cc(C)n(C2CN(Cc3noc(-c4ccccc4)n3)C2)n1 | -4.45 | -7.79 | 3.83 | 3.24 | -6.39 | 5.95 | -5.52 | 14.3 | 5.29 | 3.23 | 1.24 | -0.0991 | – | –
5 | COCCC(=O)N1CCC2(COCc3c(C)nc(NCC4CC4)nc32)C1 (stereo not drawn) | -1.4 | 13.3 | 11.3 | 1.42 | -5.32 | 4.87 | -3.03 | 15.4 | 4.83 | 1.06 | 11.5 | -2.58 | – | –
6 | CC1=Nc2c(c(=O)[nH]n2C2CCCC2)C(c2cccc(O)c2)S1 (stereo not drawn) | -2.38 | -1.33 | 11.5 | 2.03 | 1.38 | -1.62 | -1.23 | 11.3 | 36.2 | 14.8 | 20.5 | 0.661 | – | –
